According to PubChem BioAssay AID1321 (The Scripps Research Institute Molecular Screening Center, 2008):
Screen size: about 220,000 compounds; about 2,600 (1.2%) were called active.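 Rule for the calls: active = activation above the mean of all tested compounds plus 3 SD, set per screening run (cut at about 8.8% in these data); inactive = the rest.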 The entries come from a sample that favours actives as a whole.

These molecules were tested against Wee1-like protein kinase (Homo sapiens) (UniProt P30291) (assay: Wee1 degradation inhibitors, primary screen, cell-based, HeLa, Wee1K328M-luciferase, luminescence (AID 1321;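 note: cells exposed to compound for 20 h before luminescence read; 0% = DMSO alone and 100% = MG132 at 30 µM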)). Settings: HeLa Luc-Wee1K328M stability, at 5 µM, stronger effect = higher value, 100% = proteasome inhibitor MG132 effect.

Reporter increase, active:
CN1C(=O)/C(=C/C=C2\SCCN2C)OC1=S 9.67%
COc1ccc2nc(Nc3nc4ccc(NC(C)=O)cc4s3)sc2c1 10.4%
OCCNc1nc2ccccc2n1-c1ncnc2sc3c(c12)CCC3 13.6%
Cc1ccc(NC(=O)CS(=O)CC(=O)N(c2ccccc2)C(C)C(=O)NC2CCCC2)cc1 (configuration not stated) 10.2%
CC(CN1CCOCC1)c1ccccc1 (configuration not stated) 11.8%
Cc1cccc(NC(=O)/C=C/c2ccc3c(c2)OCO3)n1 9.34%
COCCOC(=O)c1c(C)oc2cc(Br)c(OCC(N)=O)cc12 10.5%
Cc1ccc(/C=N/NC(=S)Nc2cccc(S(=O)(=O)N(C)C)c2)o1 9.21%
CCCCC(CC)CNC(=O)CCCCn1c(=O)[nH]c2ccsc2c1=O (configuration not stated) 20%
Cc1ccc(CN(C)CC(=O)Nc2cccc([N+](=O)[O-])c2)o1 8.93%
COc1ccccc1NC(=O)C1=C(C)NC(=O)NC1c1ccc(C)s1 (configuration not stated) 9.03%
Cc1cc(C)c2c(n1)nn1c(N3CCN(c4cccc(Cl)c4)CC3)cc(C)nc21 14.1%
Cc1ccc(NC(=O)OCCNC(=O)c2ccncc2)cc1 14.4%
CC(=O)Nc1ccc(S(=O)(=O)NC(C)C(=O)OCC(=O)NC2CCCC2)cc1 (configuration not stated) 11.2%
CC(C)S(=O)(=O)c1csc(NC(=O)Nc2ccc(Cl)cc2)c1Cl 14.2%
CCOc1cc(C2C(C(=O)OC)=CN(C3CCCC3)C=C2C(=O)OC)cc(Br)c1O 14.3%
c1ccc(CN=C2Nc3ccccc3CS2)nc1 10.7%
Cc1ccc(Nc2nc(N)nc(CSc3nnc(C)s3)n2)cc1 9.2%
Cc1cc(C)c2c(n1)sc1c(=O)n(-c3ccccc3)c(=O)[nH]c12 17.8%
COc1cccc(/C=N/NC(=O)CNC(=O)c2ccc(S(=O)(=O)N3CCOCC3)cc2)c1OC 12.4%

Reporter increase, inactive:
Cn1c(SCC(=O)c2ccc(F)cc2)nnc1-c1ccccn1 -0.76%
COc1ccccc1OCCOc1ccc(/C=N/n2cnnc2)cc1 3.34%
COc1ccc(CN(Cc2ccc(OC)cc2)C(=O)c2cccs2)cc1 1.79%
N#C/C(=C/c1ccc(-c2ccccc2[N+](=O)[O-])o1)C(=O)NCCN1CCCCC1 -2.23%
Cc1cc(C)nc(NC(=O)/C=C/c2ccc(Cl)cc2)n1 -2.67%
O=C(N/N=C/c1coc2ccccc2c1=O)c1cc2ccccc2o1 2.23%
CC1=NOC(=O)/C1=C\c1ccccc1 -0.32%
CCOc1ccc(CN(Cc2ccco2)S(=O)(=O)c2ccc(-n3cnnn3)c(OC)c2)cc1 1.7%
CC(=O)NCC(O)c1ccc([N+](=O)[O-])cc1 (configuration not stated) -2.38%
COc1ccc(CCNS(=O)(=O)c2ccc(C(=O)NCc3ccco3)cc2)cc1OC -0.79%
COC(=O)c1c(C)oc(C)c1S(=O)(=O)Nc1ccc(C(C)C)cc1 -0.82%
O=S(=O)(Cc1noc(-c2ccc(OC(F)(F)F)cc2)n1)c1ccc(F)cc1 4.61%
C/C(CC(C)C)=N\Oc1nc(C)cc(C)n1 -1.74%
COc1cccc2sc(NNC(=O)c3nc4ccccc4s3)nc12 1.43%
CCn1c(=O)c([N+](=O)[O-])c(NCc2ccc3c(c2)OCO3)c2ccccc21 -2.11%
Cc1nc2cc(NC(=O)Nc3cccc(F)c3)ccc2n1C -1.84%
O=C(CN1CCOCC1)Nc1c(-c2ccccc2)c2cc(Br)ccc2[nH]c1=O -2.5%
CN(C)S(=O)(=O)c1cc(NC(=O)CN2C(=O)NC3(CCCc4ccccc43)C2=O)ccc1Cl (configuration not stated) -2.38%
Cc1cccc2c(=O)n3c(nc12)CCCCC3 -0.11%
COCCCNC(=S)NC(=O)c1ccccc1 1.37%
Cc1ccc(-c2noc(CN3CCN(Cc4ccccc4)CC3)n2)cc1 0.1%
COc1ccc(-c2cc(C(=O)NCCCn3ccnc3)no2)cc1 -0.75%
O=C(CCl)Nc1ccc(Sc2ccc(NC(=O)CCl)cc2)cc1 -0.49%
Cc1cc(=O)[nH]c(SCC(=O)N2c3ccccc3CC2C)n1 (configuration not stated) -2.08%
CC(C)NS(=O)(=O)c1ccc(NC(=O)C2CCCCC2)cc1 -3.05%
Cc1ccc2nc(C)c3c(c2c1)N(c1ccccc1)CC3 2.22%
COc1ccc(F)cc1S(=O)(=O)N1CCCCC1 2.94%
Cc1nc2cccnc2nc1C 6.05%
COc1ccc(CC(=O)N/N=C(\C)c2ccccn2)cc1 3.82%
O=C(Cc1ccc(F)cc1)NC1CCCC1 -1.42%
CCOC(=O)c1sc(/N=C/C2=C(O)CC(C)(C)CC2=O)c(C(=O)OCC)c1C 0.6%
O=C(NCc1ccco1)C1CCCN1S(=O)(=O)c1ccccc1C(F)(F)F (configuration not stated) -1.13%
COc1ccc(C(=O)NCC(=O)N/N=C/c2ccc([N+](=O)[O-])o2)cc1OC -1.47%
CS(=O)(=O)c1sc(C(=O)NC(=S)Nc2ccc(OC(F)(F)F)cc2)c2c1C=CCC2 3.21%
N#CCC(=O)N/N=C/c1ccc(SCC(=O)Nc2ccccc2)o1 -0.66%
COc1ccc([N+](=O)[O-])cc1N(CC(O)CN(CC(C)C)CC(C)C)S(=O)(=O)c1ccc(C)cc1 (configuration not stated) -0.64%
Cc1ccc2[nH]c(=O)c(CC=C(Cl)Cl)c(C)c2c1 -1.17%
CCOC(=O)CN(C(=O)COc1nc(C)cc(C)c1C#N)c1ccc(Cl)cc1 -2.18%
O=C(O)Cc1sc(-c2ccc(C(=O)O)cc2)nc1-c1ccccc1 2%
COc1ccc(C2c3ccc(O)cc3Oc3ncn(CCCO)c(=N)c32)cc1OC (configuration not stated) 2.84%
Cc1ccc(N2C(=O)CC(N3CCSCC3)C2=O)c(C)c1 (configuration not stated) -2.9%
Cc1csc(/N=C/N(C)C)c1C#N -2.57%
COc1ccc(-c2nn(C)c(=O)c3ccccc23)cc1CNC(=O)C1CCCCC1 0.26%
O=[N+]([O-])c1ccc(N2CCSCC2)cc1O 1.05%
Cc1cccc(N(C)C(=O)c2cc3c(=O)[nH]c4ccc(C)cc4c3s2)c1 0.97%
Nc1ccccc1SC(C[N+](=O)[O-])c1ccccc1 (configuration not stated) -0.08%
CCn1c2ccccc2c2cc(NC(=O)Nc3ccc([N+](=O)[O-])cc3C)ccc21 -2.8%
Cc1ccc(C(=O)N/N=C\c2cc(Br)c(Br)o2)cn1 1.9%
CCN(CCCNC(=O)CCn1c(=O)[nH]c2ccsc2c1=O)c1ccccc1 4.65%
CCN(CC)CCCN=Cc1c(O)n(-c2ccc(C)cc2)c(=O)c2ccccc12 5.68%
COc1cc(C(F)(F)F)c(C(=O)N(C)c2ccc(Cl)cc2)cn1 -1.97%
COc1ccc(CCn2c(NN=C3CCCC3)nc3c2c(=O)[nH]c(=O)n3C)cc1 -2.59%
Oc1ccc2ccccc2c1C=Nc1ccccc1 -2.84%
S=C(NNC(=S)NC1CC2C=CC1C2)NC1CC2C=CC1C2 (configuration not stated) -1.36%
Cc1ccc(S(=O)(=O)c2c(N)n(C)c3nc4ccccc4nc23)cc1 -2.43%
Cc1ccc(Nc2nnc(SCc3ccccc3)s2)cc1 0.21%
Cn1ccc(NC(=O)Nc2ccc(Cl)cc2)n1 2.1%
O=C(Nc1ccc(S(=O)(=O)Nc2nccs2)cc1)c1cccc(S(=O)(=O)N2CCOCC2)c1 -2.58%
CCOc1cc(NC(=O)c2ccccn2)c(OCC)cc1NC(=O)c1ccc(OC)cc1 -0.73%
O=C(NCc1cccs1)c1ccc(Br)o1 -0.94%
CN1CCN(c2ccc(S(=O)(=O)N3CCOCC3)cc2NC(=O)CCc2ccccc2)CC1 1.28%
CCN(CC(=O)Nc1cccc(S(N)(=O)=O)c1)Cc1nc2ccccc2c(=O)[nH]1 -3.31%
CCOc1ccccc1C(=O)NCc1ccco1 -0.54%
CCNc1nc(Oc2ccc(C(=O)OC)cc2)nc(N2CCOCC2)n1 1.78%
O=C(O)C(c1ccccc1)C1(O)CCCCC1 (configuration not stated) 7.89%
CC(C)(C)n1nnnc1C(c1cccs1)N(Cc1cccnc1)CC1CCCO1 (configuration not stated) 4.79%
O=C(NCCN1CCOCC1)c1c(F)c(F)c(F)c(F)c1F -1.64%
Cc1nnsc1C(=O)NCc1c(F)cccc1Cl -2.45%
CC(=O)Nc1ccc(-c2csc(NC=C3C(=O)OC(C)(C)OC3=O)n2)cc1 0.77%
CCC(=O)/C=C1\Sc2ccccc2N1CC -1.98%
COCCN(Cc1cc2cc3c(cc2nc1Cl)OCO3)C(=O)c1cccc(C)c1 -2.99%
COc1ccc(CCNC(=O)COC(=O)C2CCCCC2)cc1 -1.3%
Cc1cccc(N2CCN(Cc3nc(C4CC4)no3)CC2)n1 -3.23%
COC(=O)c1ccccc1NS(=O)(=O)c1ccc2[nH]c(=O)[nH]c2c1 -1.86%
O=C(c1ccc(=O)oc1)N1CCC(C(O)(c2ccccc2)c2ccccc2)CC1 4.74%
COc1ccccc1P(=O)(c1ccccc1)c1ccccc1NC(C)=O (configuration not stated) 0.01%
CCC(C(=O)OCC(=O)Nc1ccccc1-c1ccccc1)c1ccccc1 (configuration not stated) 3.65%
